Reference: PubChem BioAssay AID2014 (Sanford-Burnham Center for Chemical Genomics, 2009)
Screen size: about 290,000 compounds; about 3,000 (1%) were called active. No rule for the calls is given here. Many of the other results were omitted from the sample, so actives are more common in it than they were.

Target: Polyadenylate-binding protein 1 (Homo sapiens) (UniProt P11940)
Assay: PABP poly(A) RNA binding inhibitors, primary screen, biochemical, fluorescence polarization, uHTS (AID 2014);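 also: calls also rest on retests at 20 µM and on dose response follow-up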
Conditions: stronger effect = higher value

Chain of Polyadenylate-binding protein 1 (Homo sapiens) (P11940 whole entry, looked up): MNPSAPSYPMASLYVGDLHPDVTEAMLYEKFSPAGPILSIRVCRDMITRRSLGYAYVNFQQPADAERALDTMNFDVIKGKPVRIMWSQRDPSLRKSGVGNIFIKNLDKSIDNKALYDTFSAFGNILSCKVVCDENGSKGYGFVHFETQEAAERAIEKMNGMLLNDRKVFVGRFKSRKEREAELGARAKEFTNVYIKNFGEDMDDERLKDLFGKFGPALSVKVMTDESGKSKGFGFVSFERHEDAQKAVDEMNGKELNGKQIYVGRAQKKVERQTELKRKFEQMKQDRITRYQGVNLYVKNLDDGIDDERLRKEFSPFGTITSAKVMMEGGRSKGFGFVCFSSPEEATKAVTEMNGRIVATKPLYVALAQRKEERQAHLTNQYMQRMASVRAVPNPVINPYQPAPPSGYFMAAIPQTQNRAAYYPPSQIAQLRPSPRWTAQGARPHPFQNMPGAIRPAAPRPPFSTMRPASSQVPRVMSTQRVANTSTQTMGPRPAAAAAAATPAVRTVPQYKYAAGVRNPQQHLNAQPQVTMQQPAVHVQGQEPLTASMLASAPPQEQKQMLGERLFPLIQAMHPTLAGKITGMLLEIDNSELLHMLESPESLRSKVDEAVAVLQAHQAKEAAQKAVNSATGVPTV

In the case of `C=CCn1c(SCc2csc(C)n2)nc2scc(-c3ccc(C)o3)c2c1=O`, the inhibition (at 35 µM) is reported as 6.5% (inactive).

With `CC1CCCN(CCCNC(=O)CN2C(=O)COc3ccc(S(=O)(=O)N4CCOCC4)cc32)C1` (stereo not given) the inhibition (at 35 µM) was 2.3% (inactive).

With `CCCN(c1ccc(C)cc1)c1nc(=O)c2cccnc2s1` the inhibition (at 35 µM) was 71.4% (active).

In the case of `O=C(c1ccc(Br)o1)N(c1ccccn1)C1CCCCC1`, the inhibition (at 35 µM) is reported as -4.7% (active) and the inhibition (confirmation repeats, at 20 µM) is reported as 75.2%.

For `O=C(c1cc(=O)c2ccccc2o1)N1CCN(c2ccccc2)CC1`, the inhibition (at 35 µM) was 4.7% (inactive).

In the case of `Cc1cccc(CCNS(=O)(=O)c2ccc3c(c2)NC(=O)CO3)c1`, the inhibition (at 35 µM) is reported as 0.4% (inactive).

In the case of `Cn1c(-c2ccco2)nc2cc3ccccc3cc21`, the inhibition (at 35 µM) is reported as 4% (inactive).

With `CC(C)c1ccc(C(=O)NCCCc2ccccc2)cc1` the inhibition (at 35 µM) was -0.9% (inactive).

In the case of `CCc1nnc(NC(=O)Cc2cccs2)s1`, the inhibition (at 35 µM) is reported as 10.4% (inactive).

`COc1ccc(NC(=O)C(CC(C)C)NC(=O)C2CCC(C)CC2)cc1` (stereo not given) was tested, and the inhibition (at 35 µM) was -2.9% (inactive).

For `Cc1nc2ccccc2c(=O)n1Cc1ccc([N+](=O)[O-])cc1`, the inhibition (at 35 µM) was -8.9% (inactive).

With `Cc1ccc(C)c(SCc2nc3sc(C(=O)O)c(C)c3c(=O)[nH]2)c1` the inhibition (at 35 µM) was -4% (inactive).

With `CCOc1ccc(N(C(=O)c2snc(C(N)=O)c2N)C(C(=O)NCC2CCCO2)c2c[nH]c3ccccc23)cc1` (stereo not given) the inhibition (at 35 µM) was 8.6% (inactive).

`Cc1cc(=O)oc(C)c1C(=O)NCCN(C)Cc1ccccc1` was tested, and the inhibition (at 35 µM) was -13.8% (inactive).

`CCOC(=O)C1=C(C)NC(=S)NC1c1cccs1` (stereo not given) was tested, and the inhibition (at 35 µM) was 3.2% (inactive).

In the case of `Cc1ccc(C(C[N+](=O)[O-])c2c(C)cc3ccccn23)cc1` (stereo not given), the inhibition (at 35 µM) is reported as -2.2% (active) and the inhibition (confirmation repeats, at 20 µM) is reported as 72.2%.

With `NC(=O)COc1ccccc1C(=O)NC12CC3CC(CC(C3)C1)C2` the inhibition (at 35 µM) was -0.3% (inactive).

In the case of `CCC1S/C(=N/N=C/c2ccco2)NC1=O` (stereo not given), the inhibition (at 35 µM) is reported as -11% (inactive).

With `CN(C(=O)COC(=O)c1cc(-c2ccco2)nc2ccccc12)C1CCS(=O)(=O)C1` (stereo not given) the inhibition (at 35 µM) was 77.7% (active).

For `CCN(CC(=O)NCc1cccs1)C(=O)c1cccc(S(=O)(=O)Nc2ccccc2OC)c1`, the inhibition (at 35 µM) was 60.4% (active) and the inhibition (confirmation repeats, at 20 µM) was 70.6%.

With `CC(NC(=O)COc1cccnc1[N+](=O)[O-])c1ccc(Cl)cc1Cl` (stereo not given) the inhibition (at 35 µM) was 0.4% (inactive).

With `O=C(CCN1C(=O)[C@H]2CC=CC[C@H]2C1=O)NCc1nc(-c2ccccc2)no1` the inhibition (at 35 µM) was 15.4% (inactive).

For `COc1ccc(NC(=O)CCN2C(=O)/C(=C/c3ccc4c(c3)OCO4)SC2=S)cc1`, the inhibition (at 35 µM) was 28.4% (inactive).

In the case of `NS(=O)(=O)c1ccc(-c2ccc(/C=C3\SC(=O)NC3=O)o2)cc1`, the inhibition (at 35 µM) is reported as 7.1% (inactive).

In the case of `Cc1ccc(S(=O)(=O)N(CC(O)CN2CCCCC2)c2cccc([N+](=O)[O-])c2)cc1` (stereo not given), the inhibition (at 35 µM) is reported as -2.5% (inactive).

With `COc1ccccc1CN1CC(C(=O)NCCc2cn[nH]c2)CCC1=O` (stereo not given) the inhibition (at 35 µM) was 27% (inactive).

`O=C(CCc1nnc2ccc(NCCCN3CCCC3=O)nn12)NCc1ccccc1Cl` was tested, and the inhibition (at 35 µM) was 2.5% (inactive).
